Source: publication PMC4552634, “A New Set of Chemical Starting Points with Plasmodium falciparum Transmission-Blocking Potential for Antimalarial Drug Discovery” (PLoS ONE, 2015)
Like-named read-outs stand apart in the source and are kept apart here. Screen size: about 13,000 compounds; about 3,200 (25%) showed an effect of 50% or more. This is one part of the list.

System: P. falciparum stage V gametocytes
Parameters: BacTiter-Glo ATP luminescence viability of purified stage V gametocytes in 384-well plates, per cent inhibition versus DMSO
Details: 48 h, 5 µM, inhibitor

Row | Structure (SMILES) | % Inhibition [%] | % Inhibition (% Inhibition) [%]
1 | N#Cc1ccc(N[C@@H](CC2CCCCC2)C(=O)Nc2ccc(-c3ccccc3)cc2)c2ccccc12 [TCMDC-136629] | 57.71 | –
2 | C=CCOC(=O)N1CCC(CNCc2cccc(-c3ccc(-c4nc5cc(C(F)(F)F)ccc5[nH]4)cc3)c2)C1.O=C(O)C(F)(F)F (stereo not drawn) [TCMDC-133042] | -7.537 | –
3 | CC(C)(C)c1ccc(CNC(=O)c2cc(CNC3CCC(N)CC3)ccc2O)cc1 (stereo not shown) [TCMDC-140776] | 87.73 | –
4 | CCN(CC)S(=O)(=O)c1ccc(C(C)NC(=O)c2ccccc2COc2ccccc2)cc1 (stereo not drawn) [TCMDC-125332] | 39.64 | –
5 | O=C(N[C@H]1CCN(CCc2ccc(O[C@H]3CCNC3)c(Cl)c2)C1)c1ccc(Cl)c(Cl)c1 [TCMDC-141068] | 47.4 | –
6 | CC(C)(C)c1ccc(CN2CCC(NC(=O)c3ccc(-c4cccc(Cl)c4)s3)CC2)cc1 [TCMDC-134352] | -48.88 | –
7 | CCCN(CCC)CCCCC(C)Nc1c2ccc(Cl)cc2nc2ccc(OC)cc12 (stereo not drawn) [TCMDC-137515] | 50.13 | –
8 | COc1cccc2cc(C(=O)N[C@@H](CC(C)C)C(=O)N[C@H](/C=N/NC(=O)N3CCN(C)CC3)CCc3ccccc3)oc12 [TCMDC-136052] | 37.67 | –
9 | NC(CC1CC(=O)N1CC(=O)O)C(=O)O (stereo not shown) [TCMDC-139050] | 9.979 | –
10 | Cc1cc(-c2ccnc(Nc3cccc(C#N)c3)n2)cc(C)c1O [TCMDC-133719] | -73.96 | –
11 | O=C(NCCCNc1ccnc2cc(Cl)ccc12)c1ccccc1F [TCMDC-125231] | 46.84 | –
12 | CC(C)(CN)c1nc(-c2ccc(Cl)c(O)c2)c(-c2ccncc2)[nH]1 [TCMDC-140369] | -60.83 | –
13 | Cc1cc(-c2ccc(CNCc3ccsc3)cc2)ccc1S(=O)(=O)NCCN1CCCC1 [TCMDC-132292] | 94.64 | –
14 | CCCCCC(=O)N1CCOC(CCN2CCC(c3ccccc3)CC2)(c2ccc(Cl)c(Cl)c2)C1 (stereo not drawn) [TCMDC-135328] | -33.56 | –
15 | CCc1ccc(OCc2ccccc2C(=O)Nc2ccc3nc(C)cc(N)c3c2)cc1 [TCMDC-125882] | 102.8 | –
16 | CCC1CN2CCc3c([nH]c4ccccc34)[C@@H]2C[C@@H]1CC1NCCc2cc(OC)c(OC)cc21 (stereo partly shown) [TCMDC-142009] | – | -17.31
17 | CN1CCc2ccc(NC(=O)Nc3cccc(C(=O)c4ccccc4)c3)cc2C1 [TCMDC-139177] | -22.18 | –
18 | COc1ccc(N2CCN(C(CNC(=O)C3CCCCC3)c3ccc4c(c3)OCO4)CC2)cc1 (stereo not drawn) [TCMDC-124312] | 30.25 | –
19 | COc1cccc(-c2nn(C)c3sc(C(=O)Nc4cccnc4)cc23)c1 [TCMDC-123584] | -55.35 | –
